Hits are enriched below; roughly 2.1% of the tested compounds scored in any of these assays.
BaF3 tox: parental Ba/F3 cell viability inhibition, counter-screen for JAK2V617F inhibitor project, murine pro-B, CellTiter-Glo luminescence. CellTiter-Glo ATP luminescence. inhibition, % at 5.6 µM. actives 1.1% (n = 220,000). AID 1486, 2009;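 active means inhibition above a per-campaign cutoff, the mean inhibition of all tested compounds plus 3 SD, cut at about 27% in these data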;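 further: 0% = DMSO wells and 100% = JAK Inhibitor I control wells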
aSyn UTR inh: MLPCN primary screen, SNCA 5' untranslated region; alpha-synuclein 5'UTR reporter, inhibitor activity; actives 0.82% (n = 300,000); inhibition, % (tested at 7.5 µM); in the data active means inhibition above about 60%;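 further: H4 neuroglioblastoma cells stably carrying SNCA 5'UTR luciferase fusion; 0% = DMSO wells and 100% = positive control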
APP transl inh: inhibitors of APP translation via 5'UTR reporter, primary screen, APP 5'UTR luciferase, SH-SY5Y cells | SH-SY5Y APP 5'UTR-luciferase reporter, luminescence | inhibition, % at 2 µM | actives 0.82% (n = 190,000);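 active means inhibition above a set limit, derived from the sample mean plus 3 SD, cut at about 45% in these data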
IEC-6 cytotox: cytotoxicity in IEC-6 intestinal epithelial cells, primary screen, cytotoxicity control for KLF5 inhibitor project, cell-based, luminescence. actives 0.78% (n = 290,000). IEC-6 cytotoxicity, luminescence viability. inhibition, % at 5 µM;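 further: 0% = plate median of test compound wells and 100% = cytotoxic reference compound wells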
KLF5 inh: KLF5 expression inhibitors, primary screen, DLD-1 cells, luminescence | DLD-1 KLF5 promoter-luciferase reporter | actives 0.23% (n = 290,000) | inhibition, % at 5 µM;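 active means inhibition above a per-plate limit of that plate's mean compound inhibition plus 3 SD, cut at about 60% in these data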;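 further: 0% = DMSO wells and 100% = LY294002 at 200 µM; higher means less KLF5 promoter-driven luciferase light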
Ba/F3 V617F tox: reduced viability of JAK2V617F-dependent Ba/F3 cells, primary screen, JAK2V617F inhibitor project, cell-based, Ba/F3 EpoR-JAK2V617F, luminescence; ATP luminescence; inhibition, % at 5.6 µM; actives 1.1% (n = 220,000); AID 1446, 2008;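 active means inhibition above the campaign mean plus 3 SD over all tested compounds, cut at about 24% in these data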;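 further: cytokine-independent growth of Ba/F3 cells driven by EpoR plus mutant JAK2; 0% = DMSO-treated cells and 100% = JAK inhibitor I control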
IEC-6 tox confirm: cytotoxic compounds in IEC-6 epithelial cells, confirmation, cytotoxicity control, cell-based, luminescence | shares compounds with IEC-6 cytotox | IEC-6 rat intestinal epithelial viability | inhibition, % at 5 µM | actives 63% (n = 1,900);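 further: 0% = vehicle and 100% = reference cytotoxic drug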
* hit, by the source's call; · = not tested or not shown. Unless noted, no stated cut-off is given here; in the data, active means inhibition above about 22%; inactive means the rest.

SMILES | BaF3 tox | aSyn UTR inh | APP transl inh | IEC-6 cytotox | KLF5 inh | Ba/F3 V617F tox | IEC-6 tox confirm
CCCCNc1ncnc2c1cnn2-c1ccccc1 | 66* | -260 | -102 | 38* | -42 | 64* | 29*
O=C(O)CC(CC(=O)Nc1ccc(-n2ccc(C(F)(F)F)n2)cc1)c1ccccc1 (configuration not stated) | 0 | 1 | · | 9 | -14 | 2 | ·
CCCOc1ccc(C(=O)NNC(=S)NC(=O)c2ccccc2)cc1 | · | 80* | · | 37* | 19 | · | 18
Oc1ccccc1CN1CCC(C(O)(c2ccccc2)c2ccccc2)CC1 | 8 | 5 | -5 | 6 | -9 | -3 | ·
CCOC(=O)C1CCN(S(=O)(=O)c2c[nH]c(=O)[nH]c2=O)CC1 | · | 12 | · | · | · | · | ·
COc1ccc(NC(=O)C2CCCN(S(=O)(=O)c3ccc(Cl)cc3)C2)cc1OC (configuration not stated) | · | 4 | · | -1 | -15 | · | ·
Cc1cccc2c1N(CCOc1ccccc1Cl)C(=O)C2=O | 11 | 19 | 8 | 50* | -8 | 19 | 21
COc1cccc(OCC(O)CNC(C)c2ccccc2)c1 (configuration not stated) | · | 9 | · | 7 | -38 | · | ·
CC(=O)/C(C#N)=C1\NC(=O)C(Cc2ccc(F)cc2)S1 (configuration not stated) | 2 | -12 | · | 72* | -12 | 3 | 48*
COc1ccccc1N1CCN(c2ccnc3cc(Cl)ccc23)CC1 | · | 87* | · | 65* | 42 | · | 53*
Nc1nn(-c2ccccc2)c(N)c1N=Nc1ccccc1 | 64* | -106 | -3 | 34* | -115 | 64* | 40*
Cn1c(CNC(=O)c2ccc(F)cc2)nc2ccccc21 | 0 | -7 | -12 | -4 | 1 | -3 | ·
Clc1ccc2nc(N3CCCCC3)[nH]c2c1 | 3 | -123 | -119 | 4 | -166 | 2 | ·
COc1cccc(OC)c1C(=O)Nc1ccccc1N1CCCCC1 | · | 23 | · | 26* | 3 | · | 2
Cc1ccsc1/C=N/NC(=O)c1cc(-c2ccncc2)nc2ccccc12 | 75* | 67* | 94* | 72* | 61 | 71* | 58*
O=C1C=C(c2ccccc2)CC(c2cccs2)C1n1cnc([N+](=O)[O-])c1 (configuration not stated) | 3 | 28 | 3 | 8 | -12 | 1 | ·
COc1ccc(C2=NN(C(=O)c3cccs3)C(O)(C(F)(F)F)C2)cc1 (configuration not stated) | 3 | 30 | 24 | 54* | -6 | -1 | 41*
O=C(Cc1ccc(-c2ccccc2)cc1)NCc1cccnc1 | 20 | -48 | -40 | 25* | -1 | 18 | 25*
CCOC(=O)C[N+](CC)(CC)CC#Cc1ccccc1 | 2 | 15 | -5 | 1 | -28 | 0 | ·
CC(=O)NC(CC(=O)NNC(=O)c1cc2ccccc2cc1O)c1ccccc1 (configuration not stated) | · | 9 | · | 2 | -40 | · | ·
Cc1ccc(-c2cc(=O)c3cc(F)ccc3[nH]2)cc1 | 4 | -41 | -6 | -6 | -22 | 1 | ·
COc1cccc(-c2cc(=O)c3cc(NC(=O)c4ccc(N(C)C)cc4)ccc3[nH]2)c1 | 97* | 115* | 92* | 71* | 35 | 91* | 71*
Cc1ccccc1C(=O)/C(C#N)=N/Nc1c(C)n(C)n(-c2ccccc2)c1=O | 8 | 79* | 68* | 38* | 30 | 8 | 36*
CN1CC(=O)N2C(c3cccc([N+](=O)[O-])c3)c3[nH]c4ccccc4c3C[C@H]2C1=O (some centres not stated) | · | 17 | · | 34* | 32 | · | 14
Cc1cc(NC(=O)CSc2nc3ccccc3c(=O)n2C2CCCC2)no1 | 8 | 86* | -9 | 63* | 31 | 13 | 56*
SMILES | BaF3 tox | aSyn UTR inh | APP transl inh | IEC-6 cytotox | KLF5 inh | Ba/F3 V617F tox | IEC-6 tox confirm
Cc1ccccc1NC(=O)c1nc(S(C)(=O)=O)ncc1Cl | · | 6 | · | 40* | 4 | · | 15
COc1ccc(Br)c(C(=O)NCC2CCCCC2)c1 | · | -6 | · | 1 | 0 | · | ·
O=C(c1ccc([N+](=O)[O-])o1)N1CCc2ccccc21 | · | -190 | · | 30* | -61 | · | 5
Cc1ccc(-c2csc(NC(=O)c3ccc([N+](=O)[O-])o3)n2)cc1 | · | -234 | · | 100* | -35 | · | 42*
CCOc1ccc(S(=O)(=O)N2CCN(C(=O)CCOc3ccccc3C)CC2)cc1 | · | 10 | · | · | · | · | ·
Cc1cccc(C)c1OCC(O)CNC(C)c1ccccc1 (configuration not stated) | · | 54 | · | 39* | 16 | · | 18
CN(C)CCCNc1nc(-c2ccccc2)nc2ccccc12 | 5 | -8 | · | 4 | -11 | 5 | ·
CC(C)[C@H](N)C(=O)N1CCC(C(=O)N[C@@H](Cc2ccccc2)C(=O)NCc2ccc(F)cc2)CC1 | · | 3 | · | 3 | -2 | · | ·
C=CCNC(=O)c1cc2c(=O)n3ccccc3nc2s1 | · | -218 | · | -5 | -122 | · | ·
O=C(Nc1cccnc1)c1ccc([N+](=O)[O-])o1 | · | -202 | · | 76* | -11 | · | 2
COc1ccc(C(=O)O/N=C/c2ccc(S(=O)(=O)c3ccc(Cl)cc3)nc2)cc1 | · | -15 | · | · | · | · | ·
O=c1[nH][nH]c(=S)n1-c1ccccc1C(F)(F)F | 0 | · | · | -2 | 1 | -4 | ·
O=C(Nn1cnnc1)c1cc2c(s1)CCCC2 | 3 | -15 | 6 | -3 | -10 | -1 | ·
O=C(CSc1nc2ccccc2c(=O)[nH]1)Nc1ccccc1C(F)(F)F | · | 10 | · | 29* | -13 | · | 18
CC(=O)c1cccc(OCc2cc(C(=O)N3C[C@@H](C)O[C@@H](C)C3)no2)c1 | · | -75 | · | 1 | -72 | · | ·
COc1ccc(S(=O)(=O)N2CC(C(=O)O)Oc3ccccc32)cc1 (configuration not stated) | · | 10 | · | -10 | -58 | · | ·
COc1cccc(C(=O)Nc2ccc3c(cc2=O)[C@@H](NC(C)=O)CCc2cc(OC)c(OC)c(OC)c2-3)c1 | · | -1 | · | 46* | -6 | · | 39*
C=CCn1c(SCC(=O)c2cccs2)nc2sc(C)c(C)c2c1=O | 7 | 40 | 11 | 68* | -12 | 6 | 46*
Fc1ccc(-c2csc(Nc3ccccn3)n2)cc1 | · | -77 | · | 32* | -278 | · | 10
CCCCc1ccc(NC(=O)Nc2cnccn2)cc1 | · | -98 | · | 45* | -24 | · | 23*
Cc1cnc(NC(=O)COc2cccc3c2OC(C)(C)C3)s1 | 11 | -13 | 29 | 30* | 42 | 6 | 34*
COc1ccc(/C=C2\COc3ccccc3C2=O)c(OC)c1 | · | -140 | · | 26* | -58 | · | -3

Assay outcomes as filed in PubChem BioAssay.
